Assay outcomes (PubChem)
This is a sample that favours compounds with a hit; in the whole collection about 12% have one here.
Sfp PPTase inh – inhibitors of Bacillus subtilis Sfp phosphopantetheinyl transferase | Q9F4F7 | Biochemical Sfp PPTase activity, qHTS | Potency, µM, for the others: largest response in the series, negative = inhibition, most hits filed as inhibitors | hit rate 3.5% among 310,000 | AID 1490;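 further: the enzyme is Sfp with the accession as filed and its product quenches rhodamine fluorescence; 0% = enzyme reaction without inhibitor and -100% = no enzyme wells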
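Fluorescence-quenching assay: 15 nM Sfp-PPTase preincubated 15 min at room temperature with compound, then 5 uM rhodamine-CoA and 12.5 uM BHQ-2-labelled YbbR peptide added. Fluorescence (ex 525/em 598 nm) read at start and after 30 min; difference gives rate.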
HP1b chromo inh – HP1-beta chromodomain-methylated histone interaction inhibition | hit rate 0.56% among 390,000 | P83916 | AlphaScreen HP1-beta / biotin-H3K9me3 peptide binding | Potency, µM (top dose mostly 114 µM), without a hit: at the highest dose activity change, negative = inhibition, usual class: inhibitors; further: nearly all actives have a fitted effect of over 70% in size
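AlphaScreen: HP1-beta (50 nM) preformed 30 min with biotin-H3(1-18)K9me3 peptide (50 nM) in PBS pH 7.4, 0.01% Tween-20. Compound added for 30 min at RT, then streptavidin donor/nickel chelate acceptor beads (10 ug/mL) for 30 min.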
JMJD2A Tudor – blocks the human JMJD2A Tudor domain; hit rate 4.4% among 390,000; Potency, µM (titrated, usually from 114 µM), inactives show top-dose activity change, negative = inhibition, most hits filed as inhibitors; AlphaScreen JMJD2A-Tudor / H3K4me3 peptide binding; O75164; further: on the % scale 0 is the no-effect control and ±100 the full control effect; nearly all actives have a fitted effect of over 50% in size
G9a inh-1 – inhibitors of human histone lysine methyltransferase G9a; Q96KQ7; G9a H3K9 monomethylation, AlphaScreen, 2 h; Potency, µM (highest dose often 102 µM), inactives show at the top dose activity, negative = inhibition, actives largely listed as inhibitors; hit rate 8.8% among 350,000; further: on the % scale 0 is the no-effect control and ±100 the full control effect; nearly all actives have a fitted effect of over 75% in size
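Signal arises when biotinylated H3K9 peptide, once monomethylated, bridges streptavidin donor and antibody-captured acceptor beads. Enzyme at 20 nM was preincubated 15 min with test compounds; peptide 500 nM and SAM 20 uM then reacted for 2 h.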
BAZ2B inh – BAZ2B (human) inhibition | AlphaScreen BAZ2B-H3K14Ac peptide displacement | Potency, µM (doses to about 114 µM), for inactives: at the top dose activity change, negative = inhibition, usual class: inhibitors | hit rate 4.4% among 360,000 | AID 504333; further: on the % scale 0 is the no-effect control and ±100 the full control effect; nearly all actives have a fitted effect of over 60% in size
Target sequence (Q9UIF8 whole entry, looked up): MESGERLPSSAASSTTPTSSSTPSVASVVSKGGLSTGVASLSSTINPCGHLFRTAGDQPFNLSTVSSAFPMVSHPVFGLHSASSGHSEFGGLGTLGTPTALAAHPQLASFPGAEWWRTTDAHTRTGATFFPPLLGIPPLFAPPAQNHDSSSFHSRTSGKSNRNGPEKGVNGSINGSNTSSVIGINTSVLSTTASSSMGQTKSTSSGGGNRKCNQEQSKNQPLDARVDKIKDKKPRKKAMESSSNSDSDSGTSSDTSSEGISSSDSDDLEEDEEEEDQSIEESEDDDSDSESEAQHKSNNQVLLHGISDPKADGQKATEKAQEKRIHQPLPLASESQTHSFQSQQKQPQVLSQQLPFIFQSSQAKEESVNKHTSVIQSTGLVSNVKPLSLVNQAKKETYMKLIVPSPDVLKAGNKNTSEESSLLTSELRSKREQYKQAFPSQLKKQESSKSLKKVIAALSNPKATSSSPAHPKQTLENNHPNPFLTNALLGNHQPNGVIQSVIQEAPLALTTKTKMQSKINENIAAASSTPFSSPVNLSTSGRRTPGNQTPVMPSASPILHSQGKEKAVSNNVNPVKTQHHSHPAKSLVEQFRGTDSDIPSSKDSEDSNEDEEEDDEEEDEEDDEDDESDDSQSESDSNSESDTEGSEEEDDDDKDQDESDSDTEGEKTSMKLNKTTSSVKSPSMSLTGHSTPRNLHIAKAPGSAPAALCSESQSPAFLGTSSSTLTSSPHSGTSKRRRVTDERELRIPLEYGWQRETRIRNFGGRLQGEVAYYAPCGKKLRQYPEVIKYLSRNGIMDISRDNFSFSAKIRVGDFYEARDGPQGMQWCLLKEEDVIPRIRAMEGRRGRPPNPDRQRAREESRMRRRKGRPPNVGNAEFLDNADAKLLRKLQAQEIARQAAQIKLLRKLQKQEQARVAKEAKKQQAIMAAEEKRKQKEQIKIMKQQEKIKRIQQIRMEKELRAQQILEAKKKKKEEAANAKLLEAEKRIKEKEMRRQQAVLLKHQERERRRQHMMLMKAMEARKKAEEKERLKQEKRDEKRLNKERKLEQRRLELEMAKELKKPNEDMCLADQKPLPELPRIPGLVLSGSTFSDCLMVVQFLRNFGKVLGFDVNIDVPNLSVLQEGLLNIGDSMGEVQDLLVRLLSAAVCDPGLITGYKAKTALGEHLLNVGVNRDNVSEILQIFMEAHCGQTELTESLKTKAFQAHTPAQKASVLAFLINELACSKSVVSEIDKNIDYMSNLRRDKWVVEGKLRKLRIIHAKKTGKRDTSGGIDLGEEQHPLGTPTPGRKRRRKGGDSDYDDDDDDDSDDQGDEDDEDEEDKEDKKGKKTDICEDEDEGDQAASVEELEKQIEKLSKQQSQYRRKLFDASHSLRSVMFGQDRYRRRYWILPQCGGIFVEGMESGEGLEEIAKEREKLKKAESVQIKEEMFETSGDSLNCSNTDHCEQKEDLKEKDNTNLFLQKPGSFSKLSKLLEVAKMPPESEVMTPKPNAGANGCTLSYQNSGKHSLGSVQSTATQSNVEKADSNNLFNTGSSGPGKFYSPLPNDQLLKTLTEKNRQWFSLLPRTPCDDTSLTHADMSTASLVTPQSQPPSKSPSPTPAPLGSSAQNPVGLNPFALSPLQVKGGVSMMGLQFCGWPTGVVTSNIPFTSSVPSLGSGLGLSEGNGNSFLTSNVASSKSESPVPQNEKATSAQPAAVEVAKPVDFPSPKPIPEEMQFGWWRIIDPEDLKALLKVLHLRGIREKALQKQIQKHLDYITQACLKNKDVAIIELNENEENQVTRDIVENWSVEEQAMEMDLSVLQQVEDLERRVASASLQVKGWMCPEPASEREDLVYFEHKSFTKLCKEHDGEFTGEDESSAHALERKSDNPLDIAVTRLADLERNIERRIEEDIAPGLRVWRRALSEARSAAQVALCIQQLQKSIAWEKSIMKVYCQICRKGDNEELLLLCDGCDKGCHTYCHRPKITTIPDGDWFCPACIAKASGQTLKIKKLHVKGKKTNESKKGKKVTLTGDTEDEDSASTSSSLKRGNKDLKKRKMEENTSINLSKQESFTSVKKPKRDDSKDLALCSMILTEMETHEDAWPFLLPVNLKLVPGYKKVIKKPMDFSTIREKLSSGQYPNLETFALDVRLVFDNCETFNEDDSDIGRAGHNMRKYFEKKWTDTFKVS
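BAZ2B (50 nM) with biotin-H3(5-23)K14Ac peptide (50 nM) in PBS pH 7.4, 0.01% Tween-20, preformed 30 min, then compound 30 min at room temperature; top concentration 110uM. AlphaScreen streptavidin donor/nickel chelate acceptor beads (10 ug/mL final), 20 min dark, signal read.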
G9a inh-2 – confirmation of human histone methyltransferase G9a inhibitors. Potency, µM, actives largely listed as inhibitors. shares compounds with JMJD2A Tudor. G9a H3K9 monomethylation, AlphaScreen, 2 h. AID 588344. hit rate 89% among 370; further: nearly all actives have a fitted effect of over 65% in size
An asterisk follows results filed as active; ? = inconclusive; · = no result shown; [ ] = another dose, or the depositor's remark. The call rests on the fitted dose curve; in most records, active means well fitted curve in the direction sought with a large enough effect; inconclusive means small, poorly fitted or top-dose-only effect, or another doubt; inactive means no such curve, though single readings can be large; an effect the other way counts as inactive or inconclusive. Potency means the concentration at half of the fitted maximal effect.

SMILES	Sfp PPTase inh	HP1b chromo inh	JMJD2A Tudor	G9a inh-1	BAZ2B inh	G9a inh-2
COc1ccc(NS(=O)(=O)c2cc(Br)cc3c2N(C(C)=O)CC3)cc1	2.1%	25.5%	-14.4%	-14.1%	-20.6%	·
CCOc1ccc(CCNC(=O)CCCc2nnc3n(CCCOC)c(=O)c4sccc4n23)cc1	·	55.9%	2.6%	2.8%[59 µM]	-11.9%	·
Cc1nc2ccc(CCO)cc2s1	13.2%	40.2%	-6.5%	1.12µM*	1.1%	?
CC(C)c1ccc(CNc2ccc(N3CCOCC3)cc2)cc1	44.7µM*	11.2µM*	39.8µM*	?	12.6µM*	10*
O=C(c1ccc(Cl)c(S(=O)(=O)N2CCOCC2)c1)N1CCOCC1	12.3%	54.3%	1.1%	22.6%	7.7%	·
Cn1c(SCC(=O)N2CCN(c3ccccc3)CC2)nnc1-c1ccco1	-8.0%	34.4%	-15.0%	28.3%	-26.2%	·
Cc1nn(C)c(N)c1[N+](=O)[O-]	4.4%	8.4%	10.0%	·	3.1%	·
COC(=O)c1ccc(OC(=O)C2CC(=O)N(c3ccc(C)cc3C)C2)cc1 (stereo unspecified)	18.1%	23.7%	-10.6%	?	-2.7%	28.3*
CCN(CC)c1ccc(NC(=O)c2cc(Cl)ccc2OC)cc1	-9.2%	35.5µM*	44.7µM*	2.51µM*	?	1.42*
COc1ccc(OC)c(-c2csc(NC(=O)COC(=O)C3CCC3)n2)c1	·	12.3%	-33.9%	?	-37.2%	10*
COc1ccc(C(=O)c2sc(Nc3cccc(OC)c3)c(C(=O)Nc3cccc(C)c3C)c2N)cc1	-6.5%	-10.5%	?	?	-39.0%	4.48*
CCN(c1ccc(NC(=O)CCc2nc3sc4c(c3c(=O)[nH]2)CCCC4)cc1)C(C)C	·	-20.9%	?	2.24µM*	-33.4%	2.24*
O=C(NCc1ccccc1CN1CCCCC1)c1ccc(Cl)cc1N1CCCC1=O	·	34.1%	?	1µM*	3.2%	7.94*
Cn1nnnc1SCC(=O)Nc1ccc(Br)cc1Cl	4.1%	42.8%	9.4%	2µM*	-23.8%	?
O=C(N/N=C/c1cccnc1)c1cccc(S(=O)(=O)Nc2cccc(Cl)c2)c1	11.4%	11.5%	-5.2%	-0.1%	-13.0%	·
CN(CC(=O)Nc1ccc(N2CCOCC2)cc1)Cc1c(O)ccc2ccccc12	?	-1.4%	56.2µM*	0.501µM*	?	0.252*
S=C(Nc1ccccn1)NC1CCCC1	44.7µM*	26.4%	-18.1%	0.355µM*	-23.5%	3.17*
CCOc1ccccc1CNC(=O)C1CCN(S(=O)(=O)c2c(C)noc2/C=C/c2ccc(C)cc2)CC1	·	23.2%[57 µM]	-22.4%	13.3%[59 µM]	-5.8%	·
Nc1ccc2c(c1)N=[N+]([O-])c1cc(N)ccc1C2	22.7%	22.8%	-5.1%	-2.3%[2.33 µM]	-2.0%	·
CCN(CC)c1ccc(NC(=O)Cn2nnc(-c3cccc(OC)c3OC)n2)c(C)c1	13.0%	35.2%	-2.2%	0.708µM*	-0.5%	7.08*
O=C(C1=C(O)C(=O)N(c2ncccn2)C1c1ccc(F)cc1)c1ccco1 (stereo unspecified)	-2.8%	17.8%	?	·	-15.3%	·
CCCCNC(=O)c1cc2cc(OC)ccc2[nH]1	0.7%	37.1%	-19.3%	-12.9%	-2.5%	·
CN(C)c1ccc(CNC(=O)c2cccc(NC(=O)N3CCSc4ncccc43)c2)cc1	·	-15.0%	?	2.82µM*	?	17.8*
COc1cccc(C(=O)Nc2ccc(N(C)C)cc2)c1OC	0.7%	?	56.2µM*	?	50.1µM*	7.08*
CCN(CC)CCNC(=O)c1ccc(NS(C)(=O)=O)cc1	·	·	·	-5.7%[59 µM]	·	·
SMILES	Sfp PPTase inh	HP1b chromo inh	JMJD2A Tudor	G9a inh-1	BAZ2B inh	G9a inh-2
COc1ccc(O[C@H]2C=C[C@@H](c3ccccc3)O[C@H]2COC(=O)N2CCCCC2)cc1	-6.9%	·	·	·	·	·
COc1ccc(O)c(CNc2ccccc2F)c1	6.0%	2.5%	-29.0%	?	·	28.3*
c1ccc(-n2nnnc2SCc2cn3ccccc3n2)cc1	-27.5%	-14.3%	-29.0%[57.1 µM]	?	?	28.3*
COc1ccc(C(C(O)C(=O)c2c[nH]c3ccccc23)N2CCN(c3ccc(OC)cc3)CC2)cc1 (stereo unspecified)	-11.3%	?	?	?	60.8%	5.62*
Cc1ccc2[nH]c3c(c2c1)CN(C(=O)CN1CCN(C(=O)c2ccco2)CC1)CC3	6.8%	·	·	?	-19.2%	·
CCOC(=O)c1c(C)oc2ncnc(N3CCN(c4ccccc4)CC3)c12	·	-5.7%	-29.8%	-10.8%[59 µM]	-13.6%[57.1 µM]	·
O=C(CSc1nc2ncc(Cl)cc2[nH]1)c1c[nH]c2ccccc12	1.6%	13.4%	-13.4%	·	-4.0%	·
COc1ccc(Br)cc1CN1CCCCCCC1	?	?	3.98µM*	2.82µM*	50.1µM*	12.6*
COc1ccc(CNC(=O)c2ccc(CNS(=O)(=O)c3ccc(F)cc3)cc2)cc1	·	27.1%	-15.1%	-5.9%[59 µM]	4.0%	·
CC(C)n1cnc2cc(NCc3ccco3)ccc21	-18.0%	2.8%	?	?	-33.2%[57.1 µM]	14.2*
Cc1ccc(C(C)(C)C)cc1S(=O)(=O)N1CCC(C(=O)N2CCN(c3ccc(O)cc3)CC2)CC1	·	?	-35.3%	0.794µM*	10.3%	1.42*
CN1CCN(C(=O)Nc2cccc(Cl)c2)c2cccnc21	·	64.0%	-14.2%	30.2%[59 µM]	11.8%	·
N#Cc1ccc(OCC(=O)Nc2cc(S(=O)(=O)N3CCOCC3)ccc2N2CCCC2)cc1	·	34.2%	-8.1%	·	·	·
CCOc1cc(/C=N/N=C/c2ccc(O)c(OCC)c2)ccc1O	7.1%	23.4%	-22.8%	14.8%	3.1%	·
